# According to publication PMC5540273 (PLoS ONE, 2017):
# “And” between values parts separate entries of the source, which are not always exact repeats. Equal entries are not always repeated. Where two headings read alike, the source gives them in different places.
# Columns and labels:
# [1] = tested on: CHEK1; details: concentration: 1 μM, replicates: in singlicate, n = 1
# [2] = tested on: CHEK2; details: concentration: 1 μM, replicates: in singlicate, n = 1
# [3] = tested on: CIT; details: concentration: 1 μM, replicates: in singlicate, n = 1
# [4] = tested on: CLK1; details: concentration: 1 μM, replicates: in singlicate, n = 1
# [5] = tested on: CLK2; details: concentration: 1 μM, replicates: in singlicate, n = 1
# [6] = tested on: CLK3; details: concentration: 1 μM, replicates: in singlicate, n = 1
# [7] = tested on: CLK4; details: concentration: 1 μM, replicates: in singlicate, n = 1
# [8] = tested on: CSF1R-autoinhibited; details: concentration: 1 μM, replicates: in singlicate, n = 1
# [9] = tested on: CSF1R; details: concentration: 1 μM, replicates: in singlicate, n = 1
# [10] = tested on: CSK; details: concentration: 1 μM, replicates: in singlicate; n = 1
# [11] = tested on: CSNK1A1L; details: concentration: 1 μM, replicates: in singlicate, n = 1
# [12] = tested on: CSNK1A1; details: concentration: 1 μM, replicates: in singlicate, n = 1
# [13] = tested on: CSNK1D; details: concentration: 1 μM, replicates: in singlicate, n = 1
# [14] = tested on: CSNK1E; details: concentration: 1 μM, replicates: in singlicate, n = 1
# [15] = tested on: CSNK1G1; details: concentration: 1 μM, replicates: in singlicate, n = 1
# [16] = tested on: CSNK1G2; details: concentration: 1 μM, replicates: in singlicate, n = 1
# [17] = tested on: CSNK1G3; details: concentration: 1 μM, replicates: in singlicate, n = 1
# [18] = tested on: CSNK2A1; details: concentration: 1 μM, replicates: in singlicate, n = 1
# [19] = tested on: CSNK2A2; details: concentration: 1 μM, replicates: in singlicate, n = 1
# [20] = tested on: T1, CTK; details: concentration: 1 μM, replicates: in singlicate; n = 1
# T1 construct: gene MATK
# 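Further: KINOMEscan kinase panel screen.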
smiles,measurement,setting,value
C[C@@H](Oc1cc(-n2cnc3ccc(NC(=O)NC(C)(C)C)cc32)sc1C(N)=O)c1ccccc1Cl [GSK346294],%Inh,[1],10%
same,%Inh,[2],19%
same,%Inh,[3],0%
same,%Inh,[4],18%
same,%Inh,[5],7%
same,%Inh,[6],22%
same,%Inh,[7],40%
same,%Inh,[8],15%
same,%Inh,[9],6%
same,%Inh,[10],1%
same,%Inh,[11],6%
same,%Inh,[12],0%
same,%Inh,[13],3%
same,%Inh,[14],19%
same,%Inh,[15],0%
same,%Inh,[16],0%
same,%Inh,[17],32%
same,%Inh,[18],2%
same,%Inh,[19],0%
same,%Inh,[20],0%
CN1c2ccc(NCc3ccc(F)cc3)cc2-c2c(cnn2C)S1(=O)=O,%Inh,[1],0%
same,%Inh,[2],0%
same,%Inh,[3],0%
same,%Inh,[4],0%
same,%Inh,[5],0%
same,%Inh,[6],0%
same,%Inh,[7],0%
same,%Inh,[8],1%
same,%Inh,[9],0%
same,%Inh,[10],0%
same,%Inh,[11],0%
same,%Inh,[12],0%
same,%Inh,[13],2%
same,%Inh,[14],3%
same,%Inh,[15],0%
same,%Inh,[16],0%
same,%Inh,[17],0%
same,%Inh,[18],0%
same,%Inh,[19],0%
same,%Inh,[20],0%
Fc1ccc(-c2ncn(CCCN3CCOCC3)c2-c2ccccn2)cc1 [SB-211742],%Inh,[1],0%
same,%Inh,[2],0%
same,%Inh,[3],8%
same,%Inh,[4],8%
same,%Inh,[5],8%
same,%Inh,[6],3%
same,%Inh,[7],0%
same,%Inh,[8],0%
same,%Inh,[9],0%
same,%Inh,[10],0%
same,%Inh,[11],0%
same,%Inh,[12],36%
same,%Inh,[13],10%
same,%Inh,[14],9%
same,%Inh,[15],5%
same,%Inh,[16],0%
same,%Inh,[17],0%
same,%Inh,[18],0%
same,%Inh,[19],0%
same,%Inh,[20],0%
COc1ccc(Nc2nccc(N3CCC(NC(=O)Nc4cc(C)ccc4C)C3)n2)cc1 (stereo not shown) [GSK1379741],%Inh,[1],0%
same,%Inh,[2],0%
same,%Inh,[3],5%
same,%Inh,[4],14%
same,%Inh,[5],0%
same,%Inh,[6],0%
same,%Inh,[7],0%
same,%Inh,[8],0%
same,%Inh,[9],4%
same,%Inh,[10],0%
same,%Inh,[11],2%
same,%Inh,[12],0%
same,%Inh,[13],0%
same,%Inh,[14],12%
same,%Inh,[15],0%
same,%Inh,[16],0%
same,%Inh,[17],14%
same,%Inh,[18],0%
same,%Inh,[19],0%
same,%Inh,[20],0%
NCCNS(=O)(=O)c1ccc(-c2ccnc3[nH]ccc23)cc1 [GSK977617],%Inh,[1]; 1 µM,8% and 21%
same,%Inh,[2]; 1 µM,72% and 63%
same,%Inh,[3]; 1 µM,65% and 48%
same,%Inh,[4]; 1 µM,95.5% and 95.4%
same,%Inh,[5]; 1 µM,94.8% and 95.5%
same,%Inh,[6]; 1 µM,64% and 83%
same,%Inh,[7]; 1 µM,97.7% and 96%
same,%Inh,[8]; 1 µM,11% and 0%
same,%Inh,[9]; 1 µM,46% and 19%
same,%Inh,[10],0%
same,%Inh,[11]; 1 µM,76% and 61%
same,%Inh,[12]; 1 µM,88% and 93.1%
same,%Inh,[13]; 1 µM,77% and 70%
same,%Inh,[14]; 1 µM,85% and 86%
same,%Inh,[15]; 1 µM,20% and 0%
same,%Inh,[16]; 1 µM,58% and 24%
same,%Inh,[17]; 1 µM,51% and 59%
same,%Inh,[18]; 1 µM,72% and 56%
same,%Inh,[19]; 1 µM,63% and 56%
same,%Inh,[20],0%
[2H]C([2H])(c1cccc(C(F)(F)F)c1C)n1ccn2c(=O)nc(N3CCOCC3)cc12 [GSK2336394],%Inh,[1],0%
same,%Inh,[2],0%
same,%Inh,[3],11%
same,%Inh,[4],20%
same,%Inh,[5],0%
same,%Inh,[6],14%
same,%Inh,[7],12%
same,%Inh,[8],0%
same,%Inh,[9],0%
same,%Inh,[10],0%
same,%Inh,[11],16%
same,%Inh,[12],0%
same,%Inh,[13],19%
same,%Inh,[14],12%
same,%Inh,[15],9%
same,%Inh,[16],0%
same,%Inh,[17],19%
same,%Inh,[18],0%
same,%Inh,[19],0%
same,%Inh,[20],0%
COc1ccc(CNC(=O)NC2CCN(c3ccnc(Nc4ccc(OC)cc4)n3)C2)cc1 (stereo not shown) [GSK1379727],%Inh,[1],0%
same,%Inh,[2],27%
same,%Inh,[3],19%
same,%Inh,[4],19%
same,%Inh,[5],0%
same,%Inh,[6],0%
same,%Inh,[7],14%
same,%Inh,[8],16%
same,%Inh,[9],0%
same,%Inh,[10],0%
same,%Inh,[11],5%
same,%Inh,[12],0%
same,%Inh,[13],0%
same,%Inh,[14],8%
same,%Inh,[15],0%
same,%Inh,[16],0%
same,%Inh,[17],8%
same,%Inh,[18],7%
same,%Inh,[19],0%
same,%Inh,[20],0%
CCc1nc(-c2cccc(C)c2)c(-c2ccnc(NCc3ccccc3)c2)s1,%Inh,[1],0%
same,%Inh,[2],10%
same,%Inh,[3],29%
same,%Inh,[4],0%
same,%Inh,[5],11%
same,%Inh,[6],0%
same,%Inh,[7],0%
same,%Inh,[8],0%
same,%Inh,[9],6%
same,%Inh,[10],0%
same,%Inh,[11],11%
same,%Inh,[12],8%
same,%Inh,[13],29%
same,%Inh,[14],8%
same,%Inh,[15],0%
same,%Inh,[16],0%
same,%Inh,[17],0%
same,%Inh,[18],0%
same,%Inh,[19],0%
same,%Inh,[20],17%
